# In the supplement of paper PMC8728848:
# Shown is part of a subset that was picked to be rich in the strongest signals.
# Tests used:
# Test in all cases: glycan array binding signal (z-score within array); higher = stronger binding
# Conditions in all cases: glycan notation: IUPAC condensed, linker removed
# [1] = molecular target: Fuc(a1-2)Gal(b1-3)GlcNAc(b1-3)GalNAc
# Method in brief: (§1)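 From the Consortium for Functional Glycomics database, 3228 arrays were curated, keeping only those whose protein sequence was available. Binding is given as a within-array Z-score averaged across arrays sharing a protein sequence and across linkers. Negative Z-scores can be read as non-binding.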
# [2] = molecular target: Fuc(a1-2)Gal(b1-4)[Fuc(a1-3)]GlcNAc(b1-2)[Fuc(a1-2)Gal(b1-4)[Fuc(a1-3)]GlcNAc(b1-4)]Man(a1-3)[Fuc(a1-2)Gal(b1-4)[Fuc(a1-3)]GlcNAc(b1-2)Man(a1-6)]Man(b1-4)GlcNAc(b1-4)GlcNAc
# Method in brief: as §1
# [3] = molecular target: Fuc(a1-2)Gal6S(b1-3)GlcNAc6S
# Method in brief: as §1
# [4] = molecular target: Fuc(a1-2)[Gal(a1-3)]Gal(b1-4)GlcNAc
# Method in brief: as §1
# [5] = molecular target: Fuc(a1-3)[Gal(b1-4)]GlcNAc(b1-2)Man(a1-3)[Fuc(a1-3)[Gal(b1-4)]GlcNAc(b1-2)Man(a1-6)]Man(b1-4)GlcNAc(b1-4)GlcNAc
# Method in brief: as §1
# [6] = molecular target: Fuc(a1-3)[Gal(b1-4)]GlcNAc(b1-4)Gal(b1-4)[Fuc(a1-3)]GlcNAc
# Method in brief: as §1
# [7] = molecular target: Fuc(a1-3)[GalNAc3S(b1-4)]GlcNAc
# Method in brief: as §1
# Fuc(a1-4)GlcNAc = molecular target: Fuc(a1-4)GlcNAc
# Method in brief: as §1
# [8] = molecular target: Gal(a1-3)Gal(b1-3)GlcNAc(b1-6)GalNAc
# Method in brief: as §1
# [9] = molecular target: Gal(a1-4)Gal(b1-4)GlcNAc(b1-2)Man(a1-3)[Gal(a1-4)Gal(b1-4)GlcNAc(b1-2)Man(a1-6)]Man(b1-4)GlcNAc(b1-4)GlcNAc
# Method in brief: as §1
# [10] = molecular target: Gal(b1-3)Gal(b1-4)GlcNAc(b1-2)Man(a1-3)[Gal(b1-3)Gal(b1-4)GlcNAc(b1-2)Man(a1-6)]Man(b1-4)GlcNAc(b1-4)GlcNAc
# Method in brief: as §1
# [11] = molecular target: Gal(b1-3)GalNAc(b1-4)[Neu5Ac(a2-3)]Gal(b1-4)Glc
# Method in brief: as §1
# [12] = molecular target: Gal(b1-3)GlcNAc(b1-2)Man(a1-3)[GlcNAc(b1-4)][Gal(b1-3)GlcNAc(b1-2)Man(a1-6)]Man(b1-4)GlcNAc(b1-4)GlcNAc
# Method in brief: as §1
# [13] = molecular target: Gal(b1-3)[Fuc(a1-4)]GlcNAc
# Method in brief: as §1
# [14] = molecular target: Gal(b1-3)[Fuc(a1-4)]GlcNAc(b1-3)Gal(b1-4)GlcNAc
# Method in brief: as §1
# [15] = molecular target: Gal(b1-3)[Fuc(a1-4)]GlcNAc(b1-3)Gal(b1-4)[Fuc(a1-3)]GlcNAc
# Method in brief: as §1
# [16] = molecular target: Gal(b1-3)[Neu5Ac(a2-6)]GlcNAc(b1-6)Gal(b1-4)Glc
# Method in brief: as §1
# [17] = molecular target: Gal(b1-4)GlcNAc(b1-2)Man(a1-3)[Gal(b1-4)GlcNAc(b1-2)][GlcNAc(b1-4)]Man(b1-4)GlcNAc(b1-4)GlcNAc
# Method in brief: as §1
# [18] = molecular target: Gal(b1-4)GlcNAc(b1-2)[Gal(b1-4)GlcNAc(b1-4)]Man(a1-3)[Gal(b1-4)GlcNAc(b1-2)Man(a1-6)]Man(b1-4)GlcNAc(b1-4)GlcNAc
# Method in brief: as §1
# [19] = molecular target: Gal(b1-4)GlcNAc(b1-2)[Gal(b1-4)GlcNAc(b1-6)]Man(a1-6)[GlcNAc(b1-4)][Gal(b1-4)GlcNAc(b1-2)Man(a1-3)]Man(b1-4)GlcNAc(b1-4)GlcNAc
# Method in brief: as §1
# [20] = molecular target: Gal(b1-4)GlcNAc(b1-6)Gal(b1-4)GlcNAc
# Method in brief: as §1
# [21] = molecular target: Gal(b1-4)GlcNAc(b1-6)[Gal(b1-3)]GalNAc
# Method in brief: as §1
# Gal(b1-4)GlcNAc6P = molecular target: Gal(b1-4)GlcNAc6P
# Method in brief: as §1
# Gal6S(b1-4)Glc6S = molecular target: Gal6S(b1-4)Glc6S
# Method in brief: as §1
# GlcA(b1-3)Gal = molecular target: GlcA(b1-3)Gal
# Method in brief: as §1
# [22] = molecular target: GlcNAc(b1-2)Man(a1-3)[GlcNAc(b1-4)][GlcNAc(b1-2)Man(a1-6)]Man(b1-4)GlcNAc(b1-4)GlcNAc
# Method in brief: as §1
# [23] = molecular target: GlcNAc(b1-2)[GlcNAc(b1-6)]Man(a1-6)[GlcNAc(b1-2)Man(a1-3)][GlcNAc(b1-4)]Man(b1-4)GlcNAc(b1-4)GlcNAc
# Method in brief: as §1
# [24] = molecular target: GlcNAc(b1-3)[GlcNAc(b1-4)][GlcNAc(b1-6)]GlcNAc
# Method in brief: as §1
# GlcNAc3Prop(b1-4)GlcNAc = molecular target: GlcNAc3Prop(b1-4)GlcNAc
# Method in brief: as §1
# Man(a1-2)Man(a1-3)Man = molecular target: Man(a1-2)Man(a1-3)Man
# Method in brief: as §1
# [25] = molecular target: Man(a1-2)Man(a1-3)[Man(a1-2)Man(a1-6)]Man
# Method in brief: as §1
# [26] = molecular target: Man(a1-2)Man(a1-3)[Man(a1-6)]Man(a1-6)[Man(a1-2)Man(a1-3)]Man(b1-4)GlcNAc(b1-4)GlcNAc
# Method in brief: as §1
# [27] = molecular target: Neu5Ac(a2-3)Gal(b1-4)GlcNAc(b1-2)Man
# Method in brief: as §1
# [28] = molecular target: Neu5Ac(a2-3)Gal(b1-4)GlcNAc(b1-3)[Neu5Ac(a2-3)Gal(b1-4)GlcNAc(b1-6)]GalNAc
# Method in brief: as §1
# [29] = molecular target: Neu5Ac(a2-6)Gal(b1-4)GlcNAc(b1-2)Man(a1-3)Man(b1-4)GlcNAc(b1-4)GlcNAc
# Method in brief: as §1
# [30] = molecular target: Neu5Ac(a2-6)Gal(b1-4)GlcNAc(b1-2)Man(a1-3)[GlcNAc(b1-2)Man(a1-6)]Man(b1-4)GlcNAc(b1-4)GlcNAc
# Method in brief: as §1
# [31] = molecular target: Neu5Ac(a2-6)Gal(b1-4)GlcNAc(b1-2)Man(a1-3)[Man(a1-6)]Man(b1-4)GlcNAc(b1-4)GlcNAc
# Method in brief: as §1
# [32] = molecular target: Neu5Ac(a2-6)Gal(b1-4)GlcNAc(b1-2)Man(a1-3)[Neu5Ac(a2-6)Gal(b1-4)GlcNAc(b1-2)Man(a1-6)]Man(b1-4)GlcNAc(b1-4)GlcNAc
# Method in brief: as §1
# [33] = molecular target: Neu5Ac(a2-6)Gal(b1-4)GlcNAc(b1-2)Man(a1-3)[Neu5Ac(a2-6)Gal(b1-4)GlcNAc(b1-2)Man(a1-6)]Man(b1-4)GlcNAc(b1-4)[Fuc(a1-6)]GlcNAc
# Method in brief: as §1
# [34] = molecular target: Neu5Ac(a2-6)Gal(b1-4)GlcNAc(b1-2)Man(a1-6)[Gal(b1-4)GlcNAc(b1-2)Man(a1-3)]Man(b1-4)GlcNAc(b1-4)GlcNAc
# Method in brief: as §1
# [35] = molecular target: Neu5Ac(a2-6)Gal(b1-4)GlcNAc(b1-3)[Neu5Ac(a2-6)Gal(b1-4)GlcNAc(b1-6)]GalNAc
# Method in brief: as §1
# [36] = molecular target: Neu5Gc(a2-6)Gal(b1-4)GlcNAc
# Method in brief: as §1
binder,measurement,setting,value
"Calsepa (Calystegia sepium), P93114 (protein) MAVPMDTISGPWGNNGGNFWSFRPVNKINQIVISYGGGGNNPIALTFSSTKADGSKDTITVGGGGPDSITGTEMVNIGTDEYLTGISGTFGIYLDNNVLRSITFTTNLKAHGPYGQKVGTPFSSANVVGNEIVGFLGRSGYYVDAIGTYNRHK",glycan array binding signal (z-score),[1],-0.268
same,glycan array binding signal (z-score),[2],-0.257
same,glycan array binding signal (z-score),[3],-0.26
same,glycan array binding signal (z-score),[4],-0.249
same,glycan array binding signal (z-score),[5],-0.082
same,glycan array binding signal (z-score),[6],-0.253
same,glycan array binding signal (z-score),[7],-0.265
same,glycan array binding signal (z-score),Fuc(a1-4)GlcNAc,-0.244
same,glycan array binding signal (z-score),[8],-0.269
same,glycan array binding signal (z-score),[9],3.47
same,glycan array binding signal (z-score),[10],3.79
same,glycan array binding signal (z-score),[11],-0.253
same,glycan array binding signal (z-score),[12],4.21
same,glycan array binding signal (z-score),[13],-0.25
same,glycan array binding signal (z-score),[14],-0.252
same,glycan array binding signal (z-score),[15],-0.253
same,glycan array binding signal (z-score),[16],-0.248
same,glycan array binding signal (z-score),[17],5.25
same,glycan array binding signal (z-score),[18],-0.045
same,glycan array binding signal (z-score),[19],3.71
same,glycan array binding signal (z-score),[20],-0.251
same,glycan array binding signal (z-score),[21],-0.249
same,glycan array binding signal (z-score),Gal(b1-4)GlcNAc6P,-0.27
same,glycan array binding signal (z-score),Gal6S(b1-4)Glc6S,-0.237
same,glycan array binding signal (z-score),GlcA(b1-3)Gal,-0.244
same,glycan array binding signal (z-score),[22],5
same,glycan array binding signal (z-score),[23],5.82
same,glycan array binding signal (z-score),[24],-0.241
same,glycan array binding signal (z-score),GlcNAc3Prop(b1-4)GlcNAc,-0.246
same,glycan array binding signal (z-score),Man(a1-2)Man(a1-3)Man,-0.248
same,glycan array binding signal (z-score),[25],-0.251
same,glycan array binding signal (z-score),[26],-0.239
same,glycan array binding signal (z-score),[27],-0.255
same,glycan array binding signal (z-score),[28],-0.273
same,glycan array binding signal (z-score),[29],6.79
same,glycan array binding signal (z-score),[30],3.81
same,glycan array binding signal (z-score),[31],3.86
same,glycan array binding signal (z-score),[32],4.29
same,glycan array binding signal (z-score),[33],0.514
same,glycan array binding signal (z-score),[34],4.01
same,glycan array binding signal (z-score),[35],-0.274
same,glycan array binding signal (z-score),[36],-0.247
